In ChEMBL document CHEMBL4513216, “Probing the Open Global Health Chemical Diversity Library for Multistage-Active Starting Points for Next-Generation Antimalarials” (ACS Infect Dis, 2020):
Screen size: about 68,000 compounds; about 2,700 (4%) showed an effect of 50% or more. This excerpt belongs to a sample that is enriched for strong results.

tested on: Plasmodium berghei; assay: Screen against P. berghei liver stage (PbLuc), transformed with Luciferase, at 2uM; format: functional, HepG2; conditions: tested at 2 uM

Question: For `O=C(CN1CCOC(Cn2cccn2)C1)NCc1ccccn1` (configuration not stated), which INHIBITION is on record?
Answer: Its INHIBITION is -12.75%.

Question: Which INHIBITION does the source give for `COc1ccc(CN2CC(O)CN(C(=O)c3ccccc3)CC2=O)cc1` (configuration not stated) here?
Answer: The INHIBITION was -21.31%.

Question: How did the INHIBITION turn out when `CC(=O)NCCCSC1CCCN(c2ccccc2Cl)C1=O` (configuration not stated) was run?
Answer: The INHIBITION was -1.89%.

Question: How did the INHIBITION turn out when `COCCN1CCC(NCc2c(F)cccc2F)C1` (configuration not stated) was run?
Answer: The INHIBITION was 28.54%.

Question: For `Cc1nnc([C@@H]2C[C@H]3CN(C(=O)c4c(C)noc4C)C[C@H]3O2)[nH]1`, which INHIBITION is on record?
Answer: The INHIBITION was 38.2%.

Question: Which INHIBITION does the source give for `Cc1ccc(N2CCN(C3CCc4ccccc4C3)CC2)nn1` (configuration not stated) here?
Answer: The INHIBITION was 30.66%.

Question: `Cc1cc(C)n(CC2CCCCN2CC(=O)NC2CCOCC2)n1` (configuration not stated) was tested. Which INHIBITION did it give?
Answer: The INHIBITION was 27.5%.

Question: `COCCNS(=O)(=O)c1ccc(Cl)c(C(=O)N(C)Cc2ccsc2)c1` was tested. Which INHIBITION did it give?
Answer: The INHIBITION was 13.76%.

Question: With `c1ccc(CN2CCc3ncnc(C4CC4)c3CC2)cc1` as the molecule, how does the INHIBITION read?
Answer: Its INHIBITION is 14.13%.

Question: How did the INHIBITION turn out when `Cc1cncc(C(=O)N2CC[C@@]3(C[C@H](NS(C)(=O)=O)CCO3)C2)c1` was run?
Answer: The INHIBITION was 17.83%.

Question: With `c1ccc(C2CCCN2Cc2nnnn2C2CC2)cc1` (configuration not stated) as the molecule, how does the INHIBITION read?
Answer: The INHIBITION was 7.74%.

Question: Which INHIBITION does the source give for `CN(C(=O)C1CCN(Cc2cnc3ccccn23)CC1)c1ccccc1` here?
Answer: Its INHIBITION is 4.07%.

Question: With `O=C1CCC2(CCCN(c3ncc(Cl)cc3F)C2)CN1CC1CC1` (configuration not stated) as the molecule, how does the INHIBITION read?
Answer: The INHIBITION was -31.23%.

Question: Which INHIBITION does the source give for `CN(C)c1ncc(CNC(=O)Nc2ccc(C(F)(F)F)cc2)n1C` here?
Answer: The INHIBITION was 47.59%.

Question: For `CO[C@H]1C(=O)N(C)C2(CCNCC2)[C@@H]1C(=O)Nc1ccccc1`, which INHIBITION is on record?
Answer: The INHIBITION was 36.1%.

Question: `CCc1cnc(CN(C(C)=O)C2CCN(CCN3CCCCC3)C2)o1` (configuration not stated) was tested. Which INHIBITION did it give?
Answer: The INHIBITION was 56.02%.

Question: For `CN1CCc2[nH]cnc2C12CCN(C(=O)CCc1cccs1)CC2`, which INHIBITION is on record?
Answer: The INHIBITION was 46.51%.

Question: `COc1ccc(C(=O)NCc2cccnc2N2CCOCC2)o1` was tested. Which INHIBITION did it give?
Answer: The INHIBITION was -49.51%.

Question: `CC(C)n1cnnc1C1CCCN(S(=O)(=O)CCCF)C1` (configuration not stated) was tested. Which INHIBITION did it give?
Answer: The INHIBITION was -33.29%.

Question: How did the INHIBITION turn out when `CS(=O)(=O)c1snnc1C1CCN(Cc2ccc3nccnc3c2)CC1` was run?
Answer: Its INHIBITION is 28.67%.

Question: For `CC(C)COC1CC2(CCN(C(=O)Cc3ccccn3)CC2)C1`, which INHIBITION is on record?
Answer: The INHIBITION was -9.07%.

Question: Which INHIBITION does the source give for `CC(CCNC(=O)NCCc1ccncc1)c1ccccc1` (configuration not stated) here?
Answer: Its INHIBITION is 54.29%.

Question: With `CCOc1ncccc1C(=O)N1CCCCC1c1nccs1` (configuration not stated) as the molecule, how does the INHIBITION read?
Answer: Its INHIBITION is 67.59%.

Question: With `CC(=O)N1CCN(CC(C)(O)c2cccc(C(F)(F)F)c2)CC1` (configuration not stated) as the molecule, how does the INHIBITION read?
Answer: Its INHIBITION is 1.63%.

Question: How did the INHIBITION turn out when `CC(=O)Nc1nc(C2CCN(C(=O)C3CCC3)CC2)cs1` was run?
Answer: Its INHIBITION is -49.56%.

Question: Which INHIBITION does the source give for `Cc1ccccc1CN1CCC(CNc2ncnc3c2CCNCC3)C1` (configuration not stated) here?
Answer: The INHIBITION was 32.26%.

Question: How did the INHIBITION turn out when `CCC(=O)N1CCC2(CC1)CC(N1CCOCC1)c1cc(C)ccc12` (configuration not stated) was run?
Answer: Its INHIBITION is 48.17%.

Question: How did the INHIBITION turn out when `CC(Cn1cccn1)n1cnc2ccc(F)cc2c1=O` (configuration not stated) was run?
Answer: The INHIBITION was 32.71%.

Question: `CCCc1ccc(OC23CCCN(CC2)C3)c(OC)c1` (configuration not stated) was tested. Which INHIBITION did it give?
Answer: The INHIBITION was -21.37%.

Question: `c1ccc(CN2CCCC2Cn2cncn2)nc1` (configuration not stated) was tested. Which INHIBITION did it give?
Answer: The INHIBITION was 23.11%.

Question: With `CCCN1CCN(C(=O)c2cccc(C)n2)[C@H]2CS(=O)(=O)C[C@H]21` as the molecule, how does the INHIBITION read?
Answer: Its INHIBITION is 6.84%.

Question: For `Cc1nn(C)c2sc(C(=O)N3CCCC(n4ccnc4C)C3)cc12` (configuration not stated), which INHIBITION is on record?
Answer: Its INHIBITION is 51.49%.

Question: For `CCN(CC)C(=O)C(c1ccccc1)N1CCn2c(C)nnc2C1` (configuration not stated), which INHIBITION is on record?
Answer: Its INHIBITION is 63.95%.

Question: How did the INHIBITION turn out when `COc1ccc(CCN2CC(NCc3ncc[nH]3)CC2=O)cc1` (configuration not stated) was run?
Answer: The INHIBITION was 45.41%.

Question: With `CC(=O)N[C@@H]1CN(C2CCN(c3ccccc3F)CC2)C[C@H]1C(C)C` as the molecule, how does the INHIBITION read?
Answer: The INHIBITION was 7.67%.

Question: How did the INHIBITION turn out when `O=C(N[C@@H]1CCN(Cc2cc3ccccc3s2)C[C@H]1O)c1cccnc1` was run?
Answer: The INHIBITION was 60.35%.

Question: For `NC(=O)CN1C(=O)CO[C@H]2CN(Cc3ccccc3)C[C@H]21`, which INHIBITION is on record?
Answer: Its INHIBITION is 41.93%.

Question: With `CCN1CC2(CC1=O)CN(C(=O)c1ccsc1)CCN(C(=O)N(C)C)C2` (configuration not stated) as the molecule, how does the INHIBITION read?
Answer: The INHIBITION was 26.44%.

Question: For `COC[C@H](C)Nc1cc(C)c2ccc(SC)cc2n1`, which INHIBITION is on record?
Answer: The INHIBITION was 45.56%.

Question: With `O=C(CCc1ccsc1)NS(=O)(=O)Cc1ccon1` as the molecule, how does the INHIBITION read?
Answer: The INHIBITION was -6.64%.

Question: `CCn1nc(C)c(S(=O)(=O)Nc2cccc(C(=O)O)c2C)c1C` was tested. Which INHIBITION did it give?
Answer: Its INHIBITION is -4.15%.

Question: How did the INHIBITION turn out when `O[C@H]1CCN(CC2CC2)[C@H]1Cc1ccncc1` was run?
Answer: The INHIBITION was 55.7%.

Question: With `Cc1cc(N(C)C)nc(N2CCN(Cc3nccn3C)CC2)n1` as the molecule, how does the INHIBITION read?
Answer: The INHIBITION was 50.61%.

Question: How did the INHIBITION turn out when `Cc1noc(C)c1CN1CCN(c2ccnc(-c3ccccc3)n2)CC1` was run?
Answer: Its INHIBITION is -5.53%.

Question: For `CNc1nc(CNC(=O)Nc2cccc(Cl)c2OC)cs1`, which INHIBITION is on record?
Answer: Its INHIBITION is -4.43%.

Question: For `Cc1cc(NCCCC(F)(F)F)n2nc(C)cc2n1`, which INHIBITION is on record?
Answer: Its INHIBITION is -2.24%.

Question: Which INHIBITION does the source give for `CCc1c(C(=O)N2CCN(C)[C@@H]3CS(=O)(=O)C[C@@H]32)[nH]c2ccccc12` here?
Answer: Its INHIBITION is 65.3%.

Question: For `OC(COCc1cccs1)CSc1nnc2ccccn12` (configuration not stated), which INHIBITION is on record?
Answer: Its INHIBITION is 45.82%.

Question: With `Cc1cc(NCc2ccco2)nc2[nH]nc(N)c12` as the molecule, how does the INHIBITION read?
Answer: Its INHIBITION is -0.89%.

Question: With `O=C(Nc1ccccc1)c1nn(C2CCS(=O)(=O)C2)c2c1CCCC2` (configuration not stated) as the molecule, how does the INHIBITION read?
Answer: The INHIBITION was 73.37%.

Question: For `Cc1cc(NC(=O)c2ccc(F)cc2Br)n(C)n1`, which INHIBITION is on record?
Answer: The INHIBITION was -0.9%.

Question: `CCCc1cc(NC2CCc3nc(C(C)C)nn3C2)n2ncnc2n1` (configuration not stated) was tested. Which INHIBITION did it give?
Answer: The INHIBITION was -43.09%.
